Laboratory results from PubChem BioAssay (EPA / NIEHS).
Several values for one entry are separate records, joined by “and”; a condition that tells them apart may be missing. Equal entries are not always repeated. Inconclusive results are not listed. Activity calls are given as the source filed them. The calls were made as follows: active = hit-call score of the fitted dose curve at least 0.9, where 1 is the maximum; inconclusive = response in the unintended direction; inactive = score below 0.9.

How the values were obtained:
[1] = target: Cellular tumor antigen p53 (Homo sapiens) (UniProt P04637); assay: TOX21_p53_BLA_p5_ratio: Tox21 HCT-116 p53 Agonism Beta-lactamase Assay, Ratio, Phase 5 (AID 2283599)
Outline: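 HCT-116 p53-bla cells (4000/well) plated 5 h, dosed with compound (217-fold DMSO dilution) for 16 h at 37 C; CCF4-AM substrate 2 h at room temperature. Activity is the 460/530 nm emission ratio (405 nm excitation), fitted in gain-of-signal direction versus DMSO.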

[2] = TOX21_p53_BLA_p5_viability: Viability Assessment in the Tox21 HCT-116 p53 Agonism Beta-lactamase Assay, Phase 5 (AID 2283600)
Outline: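 Compounds, pinned from DMSO at 217-fold dilution, were left on the cells for 16 h. The viability endpoint was ATP content measured by CellTiter-Glo luminescence, where falling signal reflects cytotoxicity.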

[3] = target: Cellular tumor antigen p53 (Homo sapiens) (UniProt P04637); assay: TOX21_p53_BLA_p4_ratio: Tox21 HCT-116 p53 Agonism Beta-lactamase Assay, Ratio, Phase 4 (AID 2283601)
Outline: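 HCT-116 p53 beta-lactamase reporter cells (4000/well) preincubated 5 h, then compound (217-fold dilution of DMSO stock) for 16 h at 37C. CCF4-AM substrate added 2 h at room temperature; 460/530 nm emission ratio fitted upward versus DMSO.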

[4] = Tanguay_ZF_120hpf_MORT_legacy: (Legacy) Oregon State University Tanguay Lab 120 Hour Post-fertilization zebrafish Assay for Mortality (AID 2283633);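 as to AC50: fitted as increase in binary mortality versus DMSO negative control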
Outline: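 Brightfield scoring of embryo death (binary) at 24 and 120 hpf; static exposure 6–120 hpf, 28C, sealed and foil-covered. Pronase-dechorionated 5D wild-type larvae, single embryo per well. DMSO 0.64% v/v; trimethyltin chloride 5uM positive control.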

[5] = Tanguay_ZF_120hpf_YSE_legacy: (Legacy) Oregon State University Tanguay Lab 120 Hour Post-fertilization zebrafish Assay for Yolk Sac Edema (AID 2283634);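 as to AC50: actives raise the incidence of yolk sac edema above the DMSO baseline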
Outline: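 Binary brightfield scoring of yolk sac edema at 120 hpf; DMSO baseline, gain-of-signal fitting. Dechorionated 5D larvae, one per well, static exposure 6–120 hpf, 28C, 0.64% DMSO. Dead embryos not scored.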

[6] = Tanguay_ZF_120hpf_AXIS_legacy: (Legacy) Oregon State University Tanguay Lab 120 Hour Post-fertilization zebrafish Assay for Body Axis Malformation (AID 2283635);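 as to AC50: potency for an increased fraction of larvae scored with body axis malformation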
Outline: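 Embryos: 5D wild-type, pronase-dechorionated 4 hpf; static exposure 6–120 hpf, 28C, sealed, dark, 1 embryo/well, 0.64% DMSO. 120 hpf axis malformation scored present/absent; dead embryos excluded. Analysed as gain of signal vs DMSO.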

[7] = Tanguay_ZF_120hpf_SNOU_legacy: (Legacy) Oregon State University Tanguay Lab 120 Hour Post-fertilization zebrafish Assay for Snout Malformation (AID 2283637)
Outline: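 Dechorionated tropical 5D wild-type zebrafish embryos exposed statically from 6 to 120 hpf at 28C, one per well, in 0.64% DMSO. Snout malformation scored as present/absent by brightfield at 120 hpf; dead embryos not scored.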

[8] = target: Cellular tumor antigen p53 (Homo sapiens) (UniProt P04637); assay: TOX21_p53_BLA_p3_ratio: Tox21 HCT-116 p53 Agonism Beta-lactamase Assay, Ratio, Phase 3 (AID 2283596)
Outline: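 HCT116 p53-bla cells (4000/well) given compound in DMSO (217-fold dilution) after 5 h, incubated 16 h at 37C. CCF4-AM substrate 2 h at room temperature; 460/530 nm emission ratio, gain fitted against DMSO.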

[9] = Tanguay_ZF_120hpf_EYE_legacy: (Legacy) Oregon State University Tanguay Lab 120 Hour Post-fertilization zebrafish Assay for Eye Malformation (AID 2283636);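 also: binary presence or absence of eye malformation scored by brightfield in 120 hpf larvae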
Outline: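 Dechorionated Tropical 5D zebrafish embryos, one per well from 6 hpf, static exposure to 120 hpf at 28C, 0.64% DMSO. Eye malformation scored present/absent by brightfield; dead embryos not scored.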

[10] = TOX21_p53_BLA_p4_viability: Viability Assessment in the Tox21 HCT-116 p53 Agonism Beta-lactamase Assay, Phase 4 (AID 2283597);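 also: hits lower the luminescence signal meaning cytotoxicity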
Outline: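 We seeded HCT116 p53 reporter cells at 4000/well and waited 5 h. We then added compounds in DMSO at a 217-fold dilution and incubated for 16 h. Viability was read as CellTiter-Glo luminescence after 30 min at RT.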

Measured: AC50

Sequence of Cellular tumor antigen p53 (Homo sapiens) (P04637 whole entry, looked up): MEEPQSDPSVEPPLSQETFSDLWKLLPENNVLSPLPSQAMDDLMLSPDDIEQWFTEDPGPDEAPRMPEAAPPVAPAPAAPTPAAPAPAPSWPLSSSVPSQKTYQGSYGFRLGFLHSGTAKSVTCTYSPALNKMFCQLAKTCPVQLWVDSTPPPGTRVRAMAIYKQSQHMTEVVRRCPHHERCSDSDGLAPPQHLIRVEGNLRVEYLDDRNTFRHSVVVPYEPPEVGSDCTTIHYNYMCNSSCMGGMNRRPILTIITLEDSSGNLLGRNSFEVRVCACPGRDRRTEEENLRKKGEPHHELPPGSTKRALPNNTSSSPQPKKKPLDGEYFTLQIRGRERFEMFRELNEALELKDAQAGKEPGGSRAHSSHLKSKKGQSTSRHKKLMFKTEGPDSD

O=C(N[C@H](c1ccccc1)[C@@H]1CN2CCC1CC2)c1c(Cl)ccc(C(F)(F)F)c1Cl
active: [3] 127 µM | [4] 26.7 µM | [6] 1.27 µM
inactive: [1] | [2] | [5] | [7]

CS(=O)(=O)NC(=O)c1cc(Oc2ccc(C(F)(F)F)cc2Cl)ccc1[N+](=O)[O-]
not listed: [1] | [10]
inactive: all other assays above

O=C(Oc1ccc(Br)cc1)N1CCN2CCC1CC2
active: [6] 38.3 µM
not listed: [1] | [7] | [8]
inactive: all other assays above

OCCCl
inactive: [8] | [4] | [5] | [6] | [9]

[O-][Cl+]O
not listed: [3] | [8] | [10]
inactive: all other assays above

C[C@]12C=CC3=C4CCC(=O)C=C4CC[C@H]3[C@@H]1CC[C@@H]2O
active: [5] 48.8 µM | [9] 27.1 µM | [7] 43.3 µM
inactive: [4]

O=[N+]([O-])C(Br)(CO)CO
inactive: [4] | [5] | [6] | [9]

N#CC(Br)Br
inactive: [4] | [6] | [7]

Clc1ccc(Cl)c(Cl)c1
not listed: [4] | [7] | [10]
inactive: all other assays above

Clc1ccccc1Cl
inactive: [4] | [5] | [6] | [9] | [7]

COC(=O)c1ccccc1N
not listed: [1] | [10]
inactive: all other assays above

CC(C)(OOC(C)(C)c1ccccc1)c1ccccc1
not listed: [8]
inactive: all other assays above

CCNS(=O)(=O)C(F)(F)C(F)(F)C(F)(F)C(F)(F)C(F)(F)C(F)(F)C(F)(F)C(F)(F)F
active: [5] 43 µM | [6] 55.9 µM | [9] 53.6 µM
inactive: [4]

CCCCCCCCCCCCCN1CC(C)OC(C)C1 (stereo unspecified)
not listed: [1] | [2] | [10]
inactive: all other assays above

c1ccc(NNc2ccccc2)cc1
inactive: [8] | [1] | [3] | [4] | [5] | [9]

CCOC(=O)[C@]1(c2ccccc2)Oc2ccccc2[C@@H]1N
inactive: [4] | [5] | [6] | [9]

CC(C)COC(=O)c1ccccc1C(=O)OCC(C)C
inactive: [4] | [5] | [6]
active: [9] 30.5 µM | [7] 44.1 µM

O=C(Nc1ccccc1)c1ccccc1I
inactive: [4]
active: [5] 51.3 µM | [9] 10.5 µM

[As]#[In]
inactive: [8] | [3] | [4] | [5] | [6]

OCCOCCO
inactive: [4] | [5] | [6] | [9] | [7]

c1ccc(N=Nc2ccccc2)cc1
not listed: [2] | [10]
inactive: all other assays above

Cn1cc(-c2ccccc2)c(=O)c(-c2cccc(C(F)(F)F)c2)c1
not listed: [2] | [7] | [10]
inactive: all other assays above

CCOc1cccc(C2(N3CCN(c4ccccc4)CC3)CCC(C)CC2)c1 (stereo unspecified)
inactive: [8] | [4] | [5] | [6] | [9]

CC(C)N(Cc1ccccc1)C(=O)C(C)(C)C
not listed: [2] | [10]
inactive: all other assays above

[Cl-].[Cl-].[Hg+2]
active: [10] 32.1 µM and 9.76 µM and 12 µM | [2] 85.2 µM and 19 µM and 18.5 µM | [4] 2.7 µM | [5] 4.25 µM | [6] 3.84 µM | [9] 1.05 µM

CC(C)(C)OOC(C)(C)CCC(C)(C)OOC(C)(C)C
inactive: [1] | [2] | [3] | [4] | [5] | [9]

CC(C)(O)c1cnn2c(-c3ccc(F)c(-c4c(F)cccc4C#N)c3)cnc2n1
not listed: [1] | [2] | [8]
inactive: all other assays above

Oc1ccccc1Cl
inactive: [8] | [1] | [2] | [3] | [4] | [9]
